Sampled rows, rich in hits. Any-hit rate of the full collection: about 7.3%.
KinaseGlo FLuc – blocks Kinase-Glo luciferase, a counter-screen artifact; Kinase-Glo luciferase, ATP luminescence, 8 min; Potency, µM (doses to about 38.3 µM), for inactives: at the top dose activity change, negative = inhibition, hits mostly inhibitors; 200,000 tested, 0.28% active; AID 1379; note: % is set by controls: 0 for no effect and ±100 for the full control effect; nearly all actives have a fitted effect of over 60% in size
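Inhibition of Kinase-Glo luciferase light generation was assessed at 10 uM ATP in pH 7.2 imidazole buffer, with luminescence measured after eight minutes at ambient temperature.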
Rab9 prom act – Rab9 promoter activation. 320,000 tested, 2.8% active. AID 485297. Huh7 Rab9 promoter-luciferase reporter, luminescence, 24 h. Potency, µM (top dose mostly 9.22 µM), for the others: at the highest dose activation, negative = inhibition, most hits filed as activators; note: % of control where 0% means no effect; nearly all actives have a fitted effect of over 60% in size
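Steps: seed 1500 Huh7 Rab9-luc cells per well, rest 2 h at 37 °C; add compound in DMSO; incubate 24 h; add luciferase reagent, 10 min ambient; read luminescence.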
FLuc counter – firefly luciferase modulation, counter-screen for miR-21 project | P08659 | purified FLuc, Km substrates, luminescence inhibition | Potency, µM (highest dose often 57.5 µM), for inactives: top-dose activity change, negative = inhibition, hits mostly inhibitors | 360,000 tested, 6.9% active | AID 588342;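 note: plate controls were vehicle for no effect and reference inhibitor for full effect; nearly all actives have a fitted effect of over 55% in size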
Target sequence (P08659 whole entry, looked up): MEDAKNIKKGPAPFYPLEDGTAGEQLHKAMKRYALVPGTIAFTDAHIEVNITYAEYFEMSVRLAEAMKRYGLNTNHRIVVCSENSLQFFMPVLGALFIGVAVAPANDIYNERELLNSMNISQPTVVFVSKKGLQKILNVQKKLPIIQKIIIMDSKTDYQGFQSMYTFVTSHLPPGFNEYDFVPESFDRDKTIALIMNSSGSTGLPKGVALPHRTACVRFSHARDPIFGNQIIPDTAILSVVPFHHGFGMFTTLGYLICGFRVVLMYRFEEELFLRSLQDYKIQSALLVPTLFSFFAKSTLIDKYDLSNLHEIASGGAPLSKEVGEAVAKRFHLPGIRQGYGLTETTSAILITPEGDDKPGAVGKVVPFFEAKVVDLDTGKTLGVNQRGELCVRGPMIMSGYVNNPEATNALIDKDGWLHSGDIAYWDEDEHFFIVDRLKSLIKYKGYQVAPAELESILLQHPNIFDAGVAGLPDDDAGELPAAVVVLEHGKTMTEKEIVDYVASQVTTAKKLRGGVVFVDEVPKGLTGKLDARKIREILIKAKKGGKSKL
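Purified P. pyralis luciferase, 10 nM final, with Km-level 10 uM D-luciferin and 10 uM ATP in 50 mM Tris acetate pH 7.5, 10 mM Mg acetate, 0.01% Tween-20, 0.05% BSA; 6-point qHTS titration about 60 µM downward; luminescence read.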
SMN2 splice up – enhancers of SMN2 splice variant expression. HEK293 SMN2-luciferase splicing reporter, luminescence, 30-36 h. Potency, µM (top dose mostly 46.1 µM), for the others: top-dose activity change, positive = activation, most hits filed as activators. 210,000 tested, 2.8% active; note: % of control where 0% means no effect; nearly all actives have a fitted effect of over 55% in size
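qHTS luciferase splicing reporter: luminescence rises when SMN2 exon 7 is included in transfected HEK293 cells. Compound exposure lasted 30-36 h at 37C, with 4.5 mM final sodium butyrate as control, followed by a ONE-Glo read.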
NPC1 promoter act – activates the NPC1 promoter; Huh7 NPC1 promoter luciferase reporter, 24 h; Potency, µM (doses to about 9.22 µM), inactives show top-dose activation, hits mostly activators; 320,000 tested, 2.4% active; note: % of control where 0% means no effect; nearly all actives have a fitted effect of over 60% in size
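NPC1 promoter–luciferase Huh7 cells; 24 h compound; luminescence.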
An asterisk follows results filed as active; [ ] = another dose, or the depositor's remark. Calls come from the whole dose curve; as a rule, active = well fitted curve in the direction sought with a large enough effect; inconclusive = small, poorly fitted or top-dose-only effect, or another doubt; inactive = no such curve, though single readings can be large; an effect the other way counts as inactive or inconclusive. Potency is the fitted concentration of half-maximal effect.

Cc1ccc(C(=O)Nc2nnc(C3CCCCC3)s2)o1 was read as KinaseGlo FLuc -5.3%, Rab9 prom act 3.98µM*, FLuc counter 9.53µM*, SMN2 splice up 11.2µM* and NPC1 promoter act 1.78µM*.
Screening COc1ccccc1-c1cc(C(=O)Nc2ccc(F)cc2F)no1 returned KinaseGlo FLuc -5.0%, Rab9 prom act inconclusive, FLuc counter 1.9%, SMN2 splice up -1.5% and NPC1 promoter act inconclusive.
Screening CCc1nc2sc3c(O)cc(=O)[nH]c3c2cc1C returned Rab9 prom act -1.1%, FLuc counter 15.1µM* and NPC1 promoter act 0.3%.
`CCC(=O)N1CCc2cc(Br)cc(S(=O)(=O)CCC(=O)NCCc3ccc(Cl)cc3)c21` gave FLuc counter -4.3% and SMN2 splice up 1.2%.
For Cc1ccc(-c2cnc3c(Cl)c(C)nn3c2)cc1 the results were KinaseGlo FLuc -29.9%, Rab9 prom act 0.447µM*, FLuc counter 1.35µM*, SMN2 splice up 3.16µM* and NPC1 promoter act inconclusive.
`CC(C)c1cnc2c(c1SCC(=O)Nc1cccc(F)c1)c(=O)n(C)c(=O)n2C` gave FLuc counter -10.7%.
Cc1cccc(C)c1OCCn1c(C2CC(=O)N(Cc3ccc(F)cc3)C2)nc2ccccc21 (stereo not drawn) was read as FLuc counter -8.9%.
For Cc1oc2c(c(C)cc3oc(=O)c(CC(=O)NCc4ccc(F)cc4)c(C)c32)c1C the results were FLuc counter 2.2% and SMN2 splice up 9.2%.
`CSc1ccccc1OCc1cc(C(=O)N2CCC(c3ccncc3)CC2)no1` gave Rab9 prom act -19.8%, FLuc counter -17.4% and NPC1 promoter act -24.5%.
CC(C)(C)c1ccc(C(=O)Nc2nnc(SCC(=O)NCC3CCCO3)s2)cc1 (stereo not drawn) was read as Rab9 prom act 0.316µM*, FLuc counter 0.0757µM* and NPC1 promoter act 0.501µM*.
For CCN(CC)S(=O)(=O)c1ccc(C(=O)NNC2=NS(=O)(=O)c3ccccc32)cc1 the results were Rab9 prom act -3.5%, FLuc counter -12.9% and NPC1 promoter act -1.2%.
Cc1c(CCC(=O)NCCCC(=O)O)c(=O)oc2cc3oc4c(c3cc12)CCCC4 was read as Rab9 prom act 2.4%, FLuc counter 19µM* and NPC1 promoter act 0.3%.
Cc1nc(-c2cccc(NC(=O)c3ccc(-n4nccc4C)cc3)c2)cs1 was read as Rab9 prom act 10.0%, FLuc counter 4.78µM* and NPC1 promoter act 12.2%.
O=C(Nn1cnnc1)c1cc(-c2cccc(Br)c2)nc2ccccc12 was read as Rab9 prom act 24.1%, FLuc counter 0.849µM* and NPC1 promoter act 17.9%.
Screening Nc1ccc(C#Cc2ccc3c(=O)c4ccccc4oc3c2)cc1 returned Rab9 prom act 3.55µM*, FLuc counter inconclusive and NPC1 promoter act 2.24µM*.
O=C(c1ccccc1-c1nc2ccccc2[nH]1)N1CCCCC1 was read as KinaseGlo FLuc -1.2%, Rab9 prom act 0.8%, FLuc counter 2.9%, SMN2 splice up 8.2% and NPC1 promoter act 0.1%.
`CC(=O)CC(=O)Nc1ccccc1` gave SMN2 splice up 4.2%.
`O=C(CCn1c(=O)c2sccc2n(CC(=O)Nc2ccccc2)c1=O)NCc1ccccc1Cl` gave FLuc counter 3.4% and SMN2 splice up -6.3%.
For CCCOc1ccc(C(=O)Nc2cc(-c3nc4cc(C)cc(C)c4o3)ccc2C)cc1 the results were FLuc counter -5.1% and SMN2 splice up 0.8%.
`COc1ccc(-c2ccc(SCC(=O)Nc3nnc(C)s3)nn2)cc1` gave KinaseGlo FLuc -11.9%, Rab9 prom act inconclusive, FLuc counter 1.35µM*, SMN2 splice up inconclusive and NPC1 promoter act 6.4%.
Cc1ccc(S(=O)(=O)N2CCC(C(=O)N3CCC3)CC2)cc1 was read as Rab9 prom act 3.16µM*, FLuc counter 9.53µM* and NPC1 promoter act 2.24µM*.
`CCOC(=O)CNC(=O)O[C@H]1C(=O)c2cc(OC)ccc2O[C@@H]1c1ccc(OC)c(Br)c1` gave KinaseGlo FLuc 0.7% and SMN2 splice up 2.8%.
For CN1CCN(CC(=O)N2c3ccccc3Sc3cc4ccccc4cc32)CC1 the results were KinaseGlo FLuc 0.3%[7.66 µM] and SMN2 splice up -10.8%[9.22 µM].
`c1ccc2c(c1)c1ccccc1n2Cn1c2ccccc2c2ccccc21` gave KinaseGlo FLuc -2.7%[7.66 µM] and SMN2 splice up -1.6%[9.22 µM].
`Cc1ccc(OC(=O)c2cc(-c3ccc4c(c3)OCCO4)on2)c(C)c1` gave FLuc counter 1.51µM*.
For c1ccc(Nc2nc3ccccc3o2)cc1 the results were KinaseGlo FLuc 12.6µM*, Rab9 prom act 2.51µM*, FLuc counter 3.01µM*, SMN2 splice up inconclusive and NPC1 promoter act 2µM*.
For CCN(CC)S(=O)(=O)c1cccc(C(=O)N/N=C/c2ccccc2OCC(=O)O)c1 the results were KinaseGlo FLuc 3.9%, Rab9 prom act -3.2%, FLuc counter 26.9µM*, SMN2 splice up 2.3% and NPC1 promoter act -4.3%.
COC(=O)/C(=C\c1ccc(O)cc1)c1nc2ccccc2[nH]1 was read as KinaseGlo FLuc -3.0%, Rab9 prom act 8.0%, FLuc counter inconclusive, SMN2 splice up -9.4% and NPC1 promoter act -1.0%.
Screening CCc1ccc(CNC(=O)CCC(=O)n2ncc3cc(C)ccc32)cc1 returned Rab9 prom act 2.4%, FLuc counter 0.2% and NPC1 promoter act -4.2%.
`COc1ccc(CN=C2Nc3ccccc3CS2)cc1` gave KinaseGlo FLuc -22.4%, Rab9 prom act 1.58µM*, FLuc counter 2.69µM*, SMN2 splice up 3.55µM* and NPC1 promoter act 1µM*.
Cc1ccc(-n2c(=O)c3c4c(sc3n(CC(=O)C(C)(C)C)c2=O)CCCCC4)cc1C was read as FLuc counter -7.1% and SMN2 splice up 1.9%.
`Cc1ccc(N2CC(NC(=O)Cc3ccc(F)cc3)CC2=O)cc1C` (stereo not drawn) gave FLuc counter 1.1%.
`O=C1c2ccccc2CCC12N=NCC2c1ccccc1` (stereo not drawn) gave KinaseGlo FLuc -2.8%, Rab9 prom act -4.8%, FLuc counter 16.9µM*, SMN2 splice up -14.7% and NPC1 promoter act -5.4%.
For CCc1ccc(OCC(=O)Nc2cc(-c3ccc(C)cc3)no2)cc1 the results were FLuc counter -1.5% and SMN2 splice up 16.6%.
`COc1cccc(CNC(=O)Cc2c(C)c3ccc(OC)c(C)c3oc2=O)c1` gave FLuc counter 3.6% and SMN2 splice up -0.5%.
